{"source": "PubChem BioAssay (NCI)", "note": "About 83,000 compounds went through this panel and 20% of them were active in at least one assay; those are over-represented in the sample as a whole.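 48-hour exposure, single concentration, 96-well plates; percent growth endpoint where 0 means no net growth. Active: below 10.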 The source made the active and inactive calls."}
{"system": "MDA-MB-468 breast", "assay": "NCI-60 one-dose screen, 48 h (100 = growth as untreated, 0 = no growth, -100 = all killed)", "conditions": "10 µM unless noted"}
{"molecule": "N#CN1CC[C@H](C(=O)Nc2ncc(-c3ccccc3)s2)C1", "growth": "-49.9% (active)"}
{"molecule": "COc1ccc2[nH]c(O)c(C(=Nc3ccc(N(C)C(=O)CN4CCN(C)CC4)cc3)c3ccccc3)c2c1", "growth": "58.1% (inactive)"}
{"molecule": "Cc1ccc2[nH]c(=S)[nH]c(=O)c2c1", "growth": "102% (inactive)"}
{"molecule": "O=C1CCC(C(=O)NCCNCCNC(=O)C2CCC(=O)N2)N1", "note": "(stereo not given)", "growth": "89.7% (inactive)"}
{"molecule": "COc1cc2c(C#N)n3c(c2cc1OC)C(=O)C(c1ccccc1)Oc1ccccc1-3", "note": "(stereo not given)", "growth": "74.5% (inactive)"}
{"molecule": "CC1=C(C)C(=O)C(Nc2cccc(C(F)(F)F)c2)=C(Br)C1=O", "growth": "-61.4% (active)"}
{"molecule": "Cc1c(C)n(CC(O)CNC2CCCCC2C)c2ccccc12", "note": "(stereo not given)", "growth": "-33.8% (active)"}
{"molecule": "CCN1CCN(C(=S)SCC(=O)Nc2nc3ccc(OC)cc3s2)CC1", "growth": "97.7% (inactive)"}
{"molecule": "Cc1cccc(C)c1NCc1nnc(-c2ccc(O)cc2)o1", "growth": "96.2% (inactive)"}
{"molecule": "O=C(Nc1ccc(Cl)c(Cl)c1)Nc1ccc(Cl)c([N+](=O)[O-])c1", "growth": "-19% (active)"}
{"molecule": "CCN(CC)CCCC(C)Nc1c2c(nc3ccc(OC)cc13)CCCC2", "note": "(stereo not given)", "growth": "98.8% (inactive)"}
{"molecule": "O=C1/C(=C/C=C/c2ccco2)SC(=S)N1C1CCCCC1", "growth": "43.4% (inactive)"}
{"molecule": "O=C(O)Cc1cccc(=O)c(O)c1C(=O)O", "growth": "105% (inactive)"}
{"molecule": "c1ccc(-c2nnc(-c3c[nH]c4ncccc34)s2)cc1", "growth": "79.9% (inactive)"}
{"molecule": "C=CCOc1ccc(N=NC(C#N)C#N)cc1", "growth": "30.3% (inactive)"}
{"molecule": "COc1ccc2c(c1)sc1nc(-c3ccccc3)c(-c3cccnc3)n12", "growth": "90.1% (inactive)"}
{"molecule": "COc1ccc(Cl)c(Nc2nc3ccccc3nc2NS(=O)(=O)c2cccc(NC(=O)C(C)(C)N)c2)c1", "growth": "21.5% (inactive)"}
{"molecule": "CCOC(=O)c1sc(-c2ccc(OS(=O)(=O)c3ccc(C(C)(C)C)cc3)c(C=O)c2)nc1C", "growth": "1.65% (active)"}
{"molecule": "CCN(CC)c1ccc(/C=N/NC(=O)CSc2nc3ccccc3c(=O)n2Cc2ccc(S(N)(=O)=O)cc2)c(O)c1", "growth": "-11% (active)"}
{"molecule": "O=C(N(c1ccccc1)c1ccccc1)n1cc(I)c2nc(Cl)nc(Cl)c21", "growth": "27.8% (inactive)"}
{"molecule": "Cc1cnc(N)nc1OCC(C)(C)CNC(=O)c1cccc(-c2ccc(S(=O)(=O)Nc3ccc4c(c3)N(C(=O)C3CC3)CCC4)cc2)c1", "growth": "22.6% (inactive)"}
{"molecule": "CCNCCCn1c2c(c3ccc(Cl)cc3c1=O)C(=O)c1cc(OC)cnc1-2", "growth": "5.92% (active)"}
{"molecule": "Cc1nn(-c2ccccc2)c2c1N=c1s/c(=C\\c3cn(-c4ccccc4)nc3-c3ccc(Cl)cc3)c(=O)n1C(C)N2", "note": "(stereo not given)", "growth": "86.6% (inactive)"}
{"molecule": "COc1cccc(N2CCN(CC(=O)N3CCN(c4nnc(-c5ccc(Cl)cc5)c(-c5ccc(Cl)cc5)n4)CC3)CC2)c1", "growth": "76.5% (inactive)"}
{"molecule": "c1ccc(OCc2nnc(-c3ccc(Oc4ccccc4)cc3)o2)cc1", "growth": "111% (inactive)"}
{"molecule": "CC1CCc2cc(F)cc3c(=O)c(C(=O)O)cn1c23", "note": "(stereo not given)", "growth": "109% (inactive)"}
{"molecule": "CCOP(=O)(OCC)/C(C#N)=C/c1c(C)[nH]c2ccccc12", "growth": "99.7% (inactive)"}
{"molecule": "O=C(N/N=C/c1cc([N+](=O)[O-])ccc1O)c1cccc2ccccc12", "growth": "-8.62% (active)"}
{"molecule": "COC1=CC(c2ccc[nH]2)=N/C1=C\\c1[nH]c(C)c(C(=O)OC(C)C)c1C", "growth": "-74.1% (active)"}
{"molecule": "CCCCn1c(=O)c(/C=C/C(=O)/C=C/c2ccc(OC)cc2)cc2cc(Cl)ccc21", "growth": "86.1% (inactive)"}
{"molecule": "C[C@]12CC[C@H]3[C@@H](CC[C@H]4C[C@@H](O)CC[C@@]43C)[C@@H]1CC(=O)C2", "growth": "113% (inactive)"}
{"molecule": "C=CC[N+](C)(C)C", "growth": "97.4% (inactive)"}
{"molecule": "O=c1n(C2OC(CO)C(O)C2O)ccc2nccn12", "note": "(stereo not given)", "growth": "122% (inactive)"}
{"molecule": "O=C(CCNC(=O)c1nc(-c2ccccc2)n(-c2ccc(Cl)cc2)n1)NO", "growth": "107% (inactive)"}
{"molecule": "O=C1/C(=C/c2ccc(C(F)(F)F)cc2)COc2ccc(O)cc21", "growth": "100% (inactive)"}
{"molecule": "O=c1c2cccc3c(Nc4ccccn4)ccc(c32)c2nc3ccccc3n12", "growth": "-22.4% (active)"}
{"molecule": "CCCCNC(=O)Oc1ccc2c(=O)c3sc4c(=O)c5ccccc5c(=O)c4c3c(=O)c2c1", "growth": "-48.3% (active)"}
{"molecule": "Cc1ccc(C(=O)O)o1", "growth": "112% (inactive)"}
{"molecule": "CN(C)CCCOc1c2ccc(Cl)cc2nc2c1oc1ccccc12", "growth": "-39.8% (active)"}
{"molecule": "COc1ccc(C2=CC(c3ccc(OC)cc3Br)N3C=CSC3=N2)cc1", "note": "(stereo not given)", "growth": "17.4% (inactive)"}
